# UGM FP inh: blocks M. tuberculosis UGM enzyme. P9WIQ1. purified UGM, fluorescence polarization probe displacement. inhibition, % at 10 µM. 320,000 tested, 0.06% active. AID 504406; in the data active = inhibition above about 10%, passing the limit was not always enough
# BioA inh: BioA (M. tuberculosis) enzyme inhibition | purified M. tuberculosis BioA enzyme, plate reader | inhibition, % at 9.99 µM | 360,000 tested, 0.096% active | AID 602481; in the data active = inhibition above about 40%
# Rv3671c inh: inhibits the M. tuberculosis serine protease Rv3671c; 320,000 tested, 0.048% active; P9WHR9; AID 2606; inhibition, % at 5.96 µM; in the data active = inhibition above about 38%;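 note: extracellular domain of Rv3671c used as enzyme; 0% = enzyme with DMSO and 100% = no enzyme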
# Yp Topo-I inh: blocks Yersinia pestis topoisomerase I activity; Y. pestis Topo-I cleavage product accumulation, plate reader; activity, % at 10 µM; 360,000 tested, 0.064% active; AID 504884; in the data active = activity above about 50%, passing the limit was not always enough
# RecA intein inh: inhibitors of M. tuberculosis RecA intein splicing. 290,000 tested, 0.75% active. inhibition, % (no concentration beside the values). AID 2221. P9WHJ3. cell-free RecA intein splicing, fluorescence; in the data active = inhibition above about 30%;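 note: 0% = vehicle wells and 100% = reference inhibitor control wells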
# FadD28 FP inh: M. tuberculosis FadD28 bisubstrate binding inhibition | FadD28 bisubstrate probe binding, fluorescence polarization | inhibition, % at 12.5 µM | 360,000 tested, 0.22% active | AID 588549; in the data active = inhibition above about 8.5%, passing the limit was not always enough
# * marks the source's active call; other numbers are inactive results; . = no result given. Rows were chosen to be rich in hits. Some 0.82% of all compounds tested hit in one or more screens of this group.
SMILES,UGM FP inh,BioA inh,Rv3671c inh,Yp Topo-I inh,RecA intein inh,FadD28 FP inh
CCCNC(=O)N(C)C[C@@H]1Oc2cc(-c3cncnc3)ccc2S(=O)(=O)N([C@@H](C)CO)C[C@@H]1C,.,-2,.,.,.,.
O=C(C[C@@H]1C=C[C@@H](NC(=O)Cc2cccnc2)[C@H](CO)O1)Nc1ccccc1,.,-2,.,.,.,.
Cc1noc(NS(=O)(=O)c2ccc(NC(=O)/C=C/c3ccc(Br)cc3)cc2)c1C,2,1,.,9,0,9.7*
C/C(=N\N=C(/N)SC1CC(=O)N(c2ccccc2)C1=O)c1cccs1 (centres undefined),5,2,-6,5,-1,1
C[C@H](CO)N1C[C@H](C)[C@@H](CN(C)C(=O)Nc2ccc3c(c2)OCO3)Oc2ccc(NC(=O)Nc3ccc(F)cc3)cc2CC1=O,.,-1,.,.,.,.
Cc1ccc(-c2nc3sc(C#N)c(N)n3c(=O)c2C#N)cc1,13*,-4,-13,7,-6,-3
O=[N+]([O-])c1ccc(N=Nc2c(Cl)cc(O)cc2Cl)cc1,2,0,15,-14,-1,0
Cc1ccc(Cn2ccc(=O)c(Cc3c(Cl)cccc3Cl)c2C)cc1,-1,6,-5,19,9,-4
COc1ccc(NC(=O)CSc2ncnc3sc(C)cc23)cc1,5,0,-3,18,.,-1
Cc1ccc(NC(=O)c2cnc(SCC(=O)NCC3CCCO3)n(C)c2=O)cc1C (centres undefined),0,-1,-32,22,51*,-1
CCOc1ccc(C(=O)NC(=S)Nc2cccnc2)cc1,12*,.,-5,-9,0,-4
CCOC(=O)C1CCN(c2nc(N)c3c(N)nc(SCC(=O)O)cc3c2C#N)CC1,.,1,.,5,45*,5
COc1ccc(NC(=O)c2ccccc2NC(=O)c2ccccc2)cc1,-1,-3,-1,-4,-1,-4
O=C(CCCN1C(=O)/C(=C/c2ccco2)SC1=S)Nc1ccccc1C(=O)O,-3,.,-5,-11,17,45*
CC1CC(C)CN(C(=O)c2ccc3c(c2)N(Cc2ccccc2)CCS3)C1 (centres undefined),3,0,9,33,35*,1
CCOC(=O)C1CCN(Cc2cccc(Oc3ccc(Cl)cc3)c2)CC1,0,-2,3,16,4,-2
CC(=O)N1N=C(c2ccco2)CC1c1ccco1 (centres undefined),-1,0,.,-3,2,-5
O=C(O)CCN1C(=O)/C(=C\c2ccc(-c3nc4ccccc4s3)o2)SC1=S,-1,-2,-4,26,-46,20*
C[C@@H]1CN([C@@H](C)CO)C(=O)Cc2cc(NC(=O)CCCN(C)C)ccc2O[C@H]1CN(C)CC1CCCCC1,.,3,.,.,.,.
Cc1cc(NC(=O)CCS(=O)(=O)c2nc(-c3ccccc3)cc(C(F)(F)F)n2)no1,1,10,0,-2,.,-6
CCc1ccc(/C=C/C(=O)C2C(=O)c3ccccc3C2=O)cc1,3,.,7,0,33*,13*
CN=c1scc(-c2ccccc2F)n1/N=C/c1ccc(O)c(O)c1O,.,-2,.,-12,12,9.1*
CCc1ccc2c(c1)C(c1ccc([N+](=O)[O-])cc1)=NNC(c1ccc(Br)cc1)=N2,52*,.,-10,-2,1,-3
CCOc1cc(/C=C2\C(=O)N(c3cccc(C(=O)O)c3)N=C2C(F)(F)F)ccc1OCC(=O)Nc1ccccc1OC,1,.,-1,.,33*,.
C[C@H]1CN([C@@H](C)CO)S(=O)(=O)c2ccc(-c3cncnc3)cc2O[C@@H]1CN(C)Cc1cccnc1,.,0,.,.,.,.
SMILES,UGM FP inh,BioA inh,Rv3671c inh,Yp Topo-I inh,RecA intein inh,FadD28 FP inh
O=C1c2ccccc2C(=O)C1(O)O,1,.,-185,.,.,.
Cc1ccc(S(=O)(=O)NCC2CCC(C(=O)NCCCN3CCC(C)CC3)CC2)cc1 (centres undefined),.,-1,.,13,.,-2
CC(C)C(=O)Nc1ccc2c(c1)C(=O)N(C)[C@H]1CC[C@H](CC(=O)N[C@H](C)c3ccccc3)O[C@@H]1CO2,.,1,.,.,.,.
C[C@H]1CN([C@@H](C)CO)C(=O)c2cccc(NS(=O)(=O)c3ccccc3)c2O[C@H]1CN(C)C(=O)Nc1ccc(F)cc1,.,2,.,.,.,.
N#C/C(=C(/O)CSc1ccccc1C(=O)O)c1nc2ccccc2s1,14*,-1,0,1,-6,2
Cc1ccc(S(=O)(=O)N(C)C[C@@H]2Oc3ccc(NC(=O)Nc4ccccc4)cc3C(=O)N([C@@H](C)CO)C[C@@H]2C)cc1,.,-1,.,.,.,.

# Bioassay records (PubChem BioAssay)
